# Source: PubChem BioAssay (Broad Institute)
# The sample as a whole holds a higher share of hits than the screen did.
# BL2 CD40 inh – CD40 pathway inhibition in BL2 cells; BL2 NF-kB luciferase reporter, CD40L-induced, 4 h; inhibition, % at 10 µM; 0.94% of 83,000 active; AID 1053188;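 active means mean inhibition of at least 50% with a set share of replicates also reaching that level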;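 further: 0% = neutral control wells and 100% = IKK inhibitor VII at 50 µM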
# An asterisk follows results filed as active; ! = not active in a repeat; [ ] = another dose, or the depositor's remark.
SMILES,BL2 CD40 inh
COCCNC(=O)C[C@H]1C[C@@H]2c3cc(NC(=O)NC4CCCCC4)ccc3O[C@@H]2[C@@H](CO)O1,2
CO[C@H]1CN(C)C(=O)c2cc(NC(=O)C3CCC3)ccc2OC[C@@H](C)N(Cc2cccnc2)C[C@@H]1C,-11
c1cc2c(cc1C1=Nn3c(nnc3C3CCCCC3)SC1)OCO2,8
CCN1[C@@H]2c3ccc(-c4cccc(C(=O)N(C)C)c4)c(=O)n3C[C@@H]2[C@@H](CO)[C@@H]1C(=O)N(C)C,0[25 µM]
COc1ccc(S(=O)(=O)Nc2ccc3c(c2)C(=O)N([C@@H](C)CO)C[C@H](C)[C@H](CN(C)Cc2ccc(C(F)(F)F)cc2)OCCCC[C@H](C)O3)cc1,59*[25 µM]
COc1cccc(S(=O)(=O)N2[C@@H]3CNC[C@H]2C3c2ccc(/C=C/c3ccccc3)cc2)c1 (some centres undefined),-4[25 µM]
O=C(Cc1ccc2c(c1)OCO2)NN=Cc1ccc([N+](=O)[O-])o1,95*
COc1ccc(NC(=O)N[C@H]2CC[C@@H](CCNC(=O)CN3CCOCC3)O[C@H]2CO)cc1,-4[25 µM]
CN(C)C(=O)[C@@H]1[C@@H](CO)[C@@H]2Cn3c(ccc(C4=CCCCC4)c3=O)[C@H]1N2Cc1ccncc1,-11[25 µM]
O=C(Cc1ccccc1)N1CC[C@@H]2[C@H](CO)Nc3ccc(-c4cccc(F)c4)cc3[C@@H]21,-22[25 µM]
COc1ccccc1-c1ccc([C@H]2[C@@H](C#N)N(C(=O)CN(C)C)[C@@H]2CO)cc1,-16[25 µM]
C[C@H](CO)N1C[C@H](C)[C@@H](CN(C)Cc2ccc(Cl)c(Cl)c2)OCCCC[C@H](C)Oc2ccc(NS(=O)(=O)c3cccs3)cc2C1=O,51*[25 µM]
CSc1nc2c([nH]1)c(=S)n(C)c(=O)n2C,74*
CCOC(=O)c1c(-c2ccc(C)o2)csc1NC(=O)CN1CCOCC1,-1
CCc1cnc(N2[C@H](C#N)[C@@H](c3ccc(C#Cc4ccccc4F)cc3)[C@H]2CO)s1,-2[25 µM]
O=C(C1CCOCC1)N1CC(=O)N2[C@H](CO)[C@@H](c3ccc(C#CCc4ccccc4)cc3)[C@H]2C1,-6[25 µM]
CCCCC[C@H](O)/C=C/[C@@H]1[C@@H](C/C=C\CCCC(=O)O)[C@@H](O)C[C@H]1O,-3
COCC(=O)NC[C@@H]1[C@H](c2ccccc2)[C@@H](CO)N1C(=O)c1ccccc1,-11[25 µM]
N#Cc1ccc(-c2ccc(C3[C@@H]4CN(C(=O)c5cccnc5)C[C@H]3N4)cc2)cc1 (some centres undefined),2[25 µM]
CC(C)N1C(=O)/C(=C\c2nc3ccccc3c(=O)[nH]2)c2ccccc21,33*
Cc1nc(-c2ccc(F)cc2)c(CC(=O)NCC(=O)Nc2ccc(F)c(F)c2)s1,-4
O=C(C1CCCCC1)N1C[C@@H]2[C@H](c3ccccc31)[C@@H](CO)N2C(=O)c1ccccc1,5
Cc1ccc(NC(=O)CNC(=O)c2ccc(Oc3ccccc3)cc2)nc1,-20
C[C@H](CO)N1C[C@H](C)[C@H](CN(C)Cc2cccc(C(=O)O)c2)OCc2ccccc2-c2c(n(C)c3ccccc23)C1=O,-9
CCC(=O)N1[C@@H]2CN(C(=O)c3ccncc3)c3ccccc3[C@@H]2[C@@H]1CO,-2[25 µM]
SMILES,BL2 CD40 inh
O=C(NCCCN1CCOCC1)c1cc(-c2ccccc2)nc2ccccc12,1
O=C1/C(=C/c2ccccc2)CN(C(=O)CCN2CCOCC2)C/C1=C\c1ccccc1,93*
CC(C)NC(=O)N1C[C@@H]2C(c3ccccc3)[C@H](C1)N2CC(F)(F)F (some centres undefined),6
Cc1cccc(OCC(=O)OC(C)C(=O)Nc2ccc(Cl)cn2)c1 (centres undefined),8
C[C@H]1CN([C@@H](C)CO)C(=O)Cc2cc(NC(=O)C3CC3)ccc2O[C@H]1CN(C)S(=O)(=O)c1cn(C)cn1,9[25 µM]
COc1ccc2[nH]c(=O)c(CN(Cc3cccs3)S(=O)(=O)c3cccc4nsnc34)cc2c1,55*
O=C(C[C@@H]1C[C@H]2c3cc(NC(=O)NC4CCCCC4)ccc3O[C@H]2[C@@H](CO)O1)NC1CCCC1,-4
O=S(=O)(Cc1ccccc1)N1C[C@@H]2N[C@H](C1)C2c1ccc(-c2ccccc2)cc1 (some centres undefined),0
COc1ccc(CN(CCC(c2ccccc2)c2ccc(OC(C)C)cc2)C(=O)CCl)cc1OC (centres undefined),44*
O=C(NC[C@@H]1[C@@H](c2ccccc2)[C@@H](CO)N1C(=O)C1CCC1)NC1CCCC1,0[25 µM]
